According to the supplement of paper PMC7411054:

Legend:
Test in all cases: phenotypically active (imaging signature differs from DMSO and reproducible) at any of 0.3-9 uM (binary (1 = active, 0 = inactive)); higher = active
Conditions in all cases: treatment time: 24 h
[1] = system: A549-ACTB-RAB5A
In short: (§1)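 Cells from fifteen gene-edited reporter lines (A549, HepG2 and WPMY1) were treated for 24 h at 0.3, 1, 3 or 9 µM and imaged live, four wells per condition. Features were normalised per well to solvent control wells. A condition deviated if ≥3 of 4 wells passed the 95th percentile of control Euclidean distances and was reproducible if its median replicate Pearson correlation beat the 95th percentile of non-replicates; phenotypic activity needed both.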

[2] = system: A549-CANX-COX4
In short: as §1

[3] = system: A549-GM130-SQSTM1
In short: as §1

[4] = system: A549-TP53BP1-CLTA
In short: as §1

[5] = system: A549-TUBA1B-RELA
In short: as §1

[6] = system: HepG2-ACTB-RAB5A
In short: as §1

[7] = system: HepG2-CANX-COX4
In short: as §1

[8] = system: HepG2-GM130-SQSTM1
In short: as §1

[9] = system: HepG2-TP53BP1-CLTA
In short: as §1

[10] = system: HepG2-TUBA1B-RELA
In short: as §1

[11] = system: WPMY1-ACTB-RAB5A
In short: as §1

[12] = system: WPMY1-CANX-COX4
In short: as §1

[13] = system: WPMY1-GM130-SQSTM1
In short: as §1

[14] = system: WPMY1-TP53BP1-CLTA
In short: as §1

[15] = system: WPMY1-TUBA1B-RELA
In short: as §1

Measured: phenotypically active

COc1ccc(C(=O)Cc2c(CCN(C)C)cc3c(c2OC)OCO3)c(C(=O)O)c1OC [Narcétine]
inactive: [1] 0 | [2] 0 | [3] 0 | [4] 0 | [5] 0 | [6] 0 | [7] 0 | [8] 0 | [9] 0 | [10] 0 | [11] 0 | [12] 0 | [13] 0 | [14] 0 | [15] 0

CCN1C[C@]2(COC)CC[C@H](OC)[C@]34[C@@H]5C[C@H]6[C@H](OC)[C@@H]5[C@@]5(C[C@@H]6OC)OCO[C@@]5([C@H]13)[C@@H](O)[C@H]24 [Delcorine]
inactive: [1] 0 | [2] 0 | [3] 0 | [4] 0 | [5] 0 | [6] 0 | [7] 0 | [8] 0 | [9] 0 | [10] 0 | [11] 0 | [12] 0 | [13] 0 | [14] 0 | [15] 0

O[C@H]1[C@H](O)[C@@H](O)CN2CC[C@H](O)[C@H]12 [Castanospermine]
inactive: [1] 0 | [2] 0 | [3] 0 | [4] 0 | [5] 0 | [6] 0 | [7] 0 | [8] 0 | [9] 0 | [10] 0 | [11] 0 | [12] 0 | [13] 0 | [14] 0 | [15] 0

Clc1ccc2c(c1)C(c1ccccc1)=NCc1nncn1-2 [estazolam]
inactive: [1] 0 | [2] 0 | [3] 0 | [4] 0 | [5] 0 | [6] 0 | [7] 0 | [8] 0 | [9] 0 | [10] 0 | [11] 0 | [12] 0 | [13] 0 | [14] 0 | [15] 0

N#CC(CCN1CCC(C(=O)O)(c2ccccc2)CC1)(c1ccccc1)c1ccccc1 [difenoxin]
inactive: [1] 0 | [2] 0 | [3] 0 | [4] 0 | [5] 0 | [6] 0 | [7] 0 | [8] 0 | [9] 0 | [10] 0 | [11] 0 | [12] 0 | [13] 0 | [14] 0 | [15] 0

CN(C)NC(=O)CCC(=O)O [Daminozide]
inactive: [1] 0 | [2] 0 | [3] 0 | [4] 0 | [5] 0 | [6] 0 | [7] 0 | [8] 0 | [9] 0 | [10] 0 | [11] 0 | [12] 0 | [13] 0 | [14] 0 | [15] 0

CNC(C)(C)Cc1ccccc1 [mephentermine]
inactive: [1] 0 | [2] 0 | [3] 0 | [4] 0 | [5] 0 | [6] 0 | [7] 0 | [8] 0 | [9] 0 | [10] 0 | [11] 0 | [12] 0 | [13] 0 | [14] 0 | [15] 0

Cc1ccc(-c2nc3ccc(C)cn3c2CC(=O)N(C)C)cc1 [zolpidem]
inactive: [1] 0 | [2] 0 | [3] 0 | [4] 0 | [5] 0 | [6] 0 | [7] 0 | [8] 0 | [9] 0 | [10] 0 | [11] 0 | [12] 0 | [13] 0 | [14] 0 | [15] 0

CO[C@H](C)[C@](O)(C(=O)OCC1=CCN2CC[C@H](O)[C@@H]12)C(C)C [Heliotrine]
inactive: [1] 0 | [2] 0 | [3] 0 | [4] 0 | [5] 0 | [6] 0 | [7] 0 | [8] 0 | [9] 0 | [10] 0 | [11] 0 | [12] 0 | [13] 0 | [14] 0 | [15] 0

N#CC(C#N)=Cc1ccc(O)c(O)c1
inactive: [1] 0 | [2] 0 | [3] 0 | [4] 0 | [5] 0 | [6] 0 | [7] 0 | [8] 0 | [9] 0 | [10] 0 | [11] 0 | [12] 0 | [13] 0 | [14] 0 | [15] 0

CC1=C2[C@H]3OC(=O)[C@@H](C)[C@@H]3CC[C@@]2(C)C=CC1=O [alpha-Santonin]
inactive: [1] 0 | [2] 0 | [3] 0 | [4] 0 | [5] 0 | [6] 0 | [7] 0 | [8] 0 | [9] 0 | [10] 0 | [11] 0 | [12] 0 | [13] 0 | [14] 0 | [15] 0
